Values joined by “and” are separate entries in the source; they are usually repeats but may differ in a detail not shown here. Identical values can stand only once. The campaign covered roughly 320,000 compounds. About 2,100 (0.66%) were called active. Roughly 53% stayed inconclusive and do not appear here. The sample holds actives, similar compounds and a random draw of the others, so the mix is not that of the screen. Calls come from the whole dose curve; as a rule, active = well fitted inhibition curve with a large enough effect in the signal ratio, with a control signal flat (not every such curve was filed as active); inconclusive = small, poorly fitted or top-dose-only effect, or effect the other way, or a change in a side signal; inactive = flat fitted curve, though single readings scatter; the % refers to the signal ratio.
Potency is the fitted concentration of half-maximal effect.

A short description of this assay: qHTS Assay for Lipid Storage Modulators in Drosophila S3 Cells.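 For cell number change: cells counted by Cell Tracker Red CMTPX staining in the red channel.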 The conditions noted are these: BODIPY lipid droplet fluorescence, 18-24 h, cells fed with added oleic acid; cell number change: measured here: cell count max response; series mostly up to 46.1 µM. The method, boiled down:
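Laser-scanning cytometry quantifies lipid droplet accumulation (500–530 nm total intensity; droplet/cell object ratio) in oleic acid-fed (400 uM added) Drosophila S3 cells treated with a concentration series. 20 uM Triacsin C defined 100% inhibition.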
(qHTS replaces the single test concentration by a dilution series.)
As to `CCOCCCNC(=O)c1cc2c(=O)n3cccc(C)c3nc2s1`, the Potency entry was “inactive” and the cell number change is 22%.

Regarding `C=CCC(NCc1ccco1)c1ccc(OC)cc1` (centres undefined), the Potency result was “inactive” and the cell number change was -21.6%.

As for `CCC(=O)NC1(C(F)(F)F)C(=O)Nc2c1c(=O)n(C)c(=O)n2C` (centres undefined), the Potency result was “inactive” and the cell number change was 7.51%.

Consider `CCCn1c(=O)[nH]c(=O)c2c1nc(-c1ccccc1OC(F)F)n2CCOC`, for which the Potency entry is “inactive” and the cell number change came to 1.56%.

On to `CN(C(=O)c1cccnc1)c1nnc(-c2cccnc2)s1`, for which the Potency result is “inactive” and the cell number change was -7.8%.

As to `O=C1c2ccccc2C(=O)N1CCCOc1ccccc1`, the Potency entry is “inactive” and the cell number change amounted to -1.01%.

With `CC1CCCCN1C(=O)c1ccc(Br)o1` (centres undefined), the Potency entry is “inactive” and the cell number change worked out at 0.829%.

For the molecule `COc1ccc(S(=O)(=O)NCC2CCCO2)cc1NC(=O)c1ccccc1F` (centres undefined), the Potency was 25.9 µM (active) and the cell number change came out at -5.13%.

Turning to `CCOC(=O)C1=C(COC(=O)/C=C/c2cccc(OC)c2OC)NC(=O)NC1C` (centres undefined), the Potency result is “inactive”.

For the molecule `CCOc1ccc(S(=O)(=O)N2CCCC(C(=O)NCc3ccncc3)C2)cc1C` (centres undefined), the Potency entry was “inactive” and the cell number change came to 9.24%.

As for `O=C(O)CCCN=C1NC2(CCCC2)Cc2ccccc21`, the Potency result is “inactive” and the cell number change amounted to 11.6%.

On to `Cc1cccc(N2CCN(C(=O)C3(S(=O)(=O)c4ccc(Cl)cc4)CC3)CC2)c1C`, for which the Potency result was “inactive” and the cell number change is 0.245%.

On to `CC1CC(C)CN(S(=O)(=O)c2ccc(NC(=O)CN3C(=O)NC(C)(c4ccccc4)C3=O)cc2)C1` (centres undefined), for which the Potency result was “inactive” and the cell number change stood at 3.59%.

With `C=CCN1C(=O)C(CC(=O)NCC)SC1=Nc1ccccc1OC` (centres undefined), the Potency result was “inactive” and the cell number change came to -0.552%.

For the molecule `CCN(CC)c1nc(-c2ccc(C(=O)NN)cc2)nc(-c2ccc(C(=O)NN)cc2)n1`, the Potency entry is “inactive” and the cell number change is 26.3%.

In the case of `CCOCCCNC(=O)C(Cc1ccccc1)NC(=O)c1ccco1` (centres undefined), the Potency was 13 µM (active) and the cell number change is -1.42%.

Turning to `CCC(=O)Nc1ccc(NC(=O)c2ccco2)c(OC)c1`, the Potency result was “inactive” and the cell number change was 16%.

For the molecule `CCCCC1CCC(c2nc(-c3cccnc3)no2)CC1` (centres undefined), the Potency entry was “inactive” and the cell number change stood at -3.76%.

For the molecule `COc1cc(OC)cc(C(=O)NC(C)CNc2ccc(Cl)cc2[N+](=O)[O-])c1` (centres undefined), the Potency is 16.4 µM (active) and the cell number change was -19.1%.

`O=C(NCc1cccnc1)Nc1cccc([N+](=O)[O-])c1`: the Potency result is “inactive” and the cell number change was 6.23%.

Regarding `CC(NC(=O)C1CCCN(C(=O)N(C)C)C1)c1ccccc1` (centres undefined), the Potency was 25.9 µM (active) and the cell number change is 2.04%.

As to `CC(C)Cn1c(CN(C)Cc2ccccc2)nc2c1c(=O)n(C)c(=O)n2C`, the Potency entry is “inactive”.

With `CN(C(=O)c1ccc(F)c(S(=O)(=O)N2CCOCC2)c1)C1CCCCC1`, the Potency entry was “inactive” and the cell number change is 0.139%.

With `CC(C)CCNC(=O)CN(Cc1ccco1)C(=O)c1snc(C(N)=O)c1N`, the Potency result is “inactive” and the cell number change was 8.95%.

As for `O=C(c1ccccc1Cl)N1CCSCC1`, the Potency result is “inactive” and the cell number change is 2.74%.

Take `O=C(c1ccc(N2CCN(C(=O)c3ccccc3)CC2)cc1)c1cccc(F)c1`: the Potency was 2.06 µM (active) and the cell number change was 0.901%.

`CCc1cc(=O)oc2c3c(cc(OCC(=O)NCc4ccncc4)c12)OC(C)(C)CC3`: the Potency entry was “inactive” and the cell number change turned out to be 18.3%.

As to `CN(C(=O)CCCN1CCCC1=O)C1CCCN(Cc2ccccc2F)C1` (centres undefined), the Potency entry was “inactive” and the cell number change is 6.08%.

For the molecule `N#C/C(=C\c1ccc(-c2ccc(F)cc2)o1)C(=O)Nc1nc(-c2cccs2)cs1`, the Potency entry was “inactive” and the cell number change stood at -13%.

`O=C(CCNS(=O)(=O)c1ccccc1F)N1CCN(Cc2ccccc2)CC1`: the Potency result is “inactive”.

As for `CCCOc1ccc(C2NC(=O)CCC2[N+](=O)[O-])cc1` (centres undefined), the Potency entry is “inactive” and the cell number change is -7.92%.

Regarding `C=CCN1c2ccccc2[C@]23C[C@@H](C(=O)OC)N=C2NC(C(=O)OC)=C(C(=O)OC)[C@H]13`, the Potency entry was “inactive” and the cell number change was 33.7%.

Turning to `CCC1CCCCN1C(=O)CSc1nnc(CNC(=O)c2cc(OC)c(OC)c(OC)c2)o1` (centres undefined), the Potency result is “inactive”.

Regarding `Cc1cc(F)ccc1S(=O)(=O)N1CCCOC1CNC(=O)C(=O)NC1CCCC1` (centres undefined), the Potency entry is “inactive” and the cell number change is 13.2%.

On to `COCCCn1c(=N)c(C(=O)NCC2CCCO2)cc2c(=O)n3cccc(C)c3nc21` (centres undefined), for which the Potency result is “inactive” and the cell number change is -13.4%.

With `COc1ccc(/C=N/N=C2/NC(=O)C(c3ccccc3)(c3ccccc3)S2)cc1`, the Potency was 16.4 µM (active) and the cell number change was 1.45%.

Regarding `Cc1ccc(NC(=O)CSc2nnc(-c3ccncc3)s2)cc1`, the Potency result is “inactive” and the cell number change is 5.56%.

Take `Cn1c(SCC(=O)Nc2ccc3nc(SCC(=O)NC4CC4)sc3c2)nnc1-c1ccccc1`: the Potency result was “inactive” and the cell number change is -15%.

Take `COc1ccc(NC(=S)Nc2ccccc2)cc1`: the Potency entry is “inactive”; the cell number change was 1.43% and -1.32%.

`CCC(Sc1nc(C)cc(C)n1)C(=O)Nc1nccs1` (centres undefined): the Potency was 2.06 µM (active) and the cell number change is -0.54%.

Take `Cc1ccccc1-n1nc(C)c2cc(C(=O)N3CCOCC3)sc21`: the Potency entry is “inactive” and the cell number change is 4.65%.

As for `CCOC(=O)C1CCN(Cc2ccc(OC)c(OCc3ccccc3)c2)CC1`, the Potency result is “inactive” and the cell number change was -8.13%.

For the molecule `O=C(CCNC(=O)c1ccccc1)Nc1nc2ccccc2s1`, the Potency was 3.66 µM (active) and the cell number change was 12%.

Regarding `CCSc1nc2c(c(=O)[nH]c(=O)n2C)n1CC(O)COc1ccccc1` (centres undefined), the Potency entry was “inactive”.

As for `O=C(N/N=C/c1cccc([N+](=O)[O-])c1)c1ccc2c(c1)OCCO2`, the Potency result is “inactive” and the cell number change stood at 23.7%.

Regarding `O=C(NC1CCN(S(=O)(=O)c2ccc(Cl)c(F)c2)CC1)c1cccnc1`, the Potency result is “inactive” and the cell number change was -17.9%.

Consider `CCCC(=O)Nc1c(-c2ccccc2Cl)c(=O)c2ccccc2n1C`, for which the Potency entry was “inactive” and the cell number change worked out at 21.4%.

Regarding `CS(=O)(=O)c1cccc(C(=O)Nc2ccc(-c3nc4ccccc4[nH]3)cc2)c1`, the Potency result is “inactive” and the cell number change was 86.3%.

As for `CCN(Cc1ccncc1)C(=O)CSc1ccc2ccccc2c1`, the Potency result is “inactive”.

As for `Cc1ccccc1NC(=O)Cc1nnc(N)s1`, the Potency result is “inactive” and the cell number change is -0.0956%.

In the case of `O=C(CSc1nnc(-c2ccccc2F)o1)N1CCCC1`, the Potency is 23.1 µM (active) and the cell number change is 22.6%.

For the molecule `O=C(Nc1cccc2ccccc12)c1cccc(F)c1`, the Potency result was “inactive” and the cell number change is -3.54%.

Regarding `CCOCCCNC(=O)CN1C(=O)c2cccc3cccc1c23`, the Potency entry is “inactive” and the cell number change is -5.29%.

For `N=c1c(C(=O)NCCN2CCOCC2)cc2c(=O)n3ccccc3nc2n1CCCN1CCOCC1`, the Potency is 7.31 µM (active) and the cell number change is 8.12%.

Regarding `CC(=O)Nc1nnc(S(=O)(=O)N2CCN(c3ccc([N+](=O)[O-])cc3Cl)CC2)s1`, the Potency entry is “inactive” and the cell number change is -24.2%.

Take `O=C(CCOc1ccccc1)N1CCN(S(=O)(=O)c2cccs2)CC1`: the Potency result was “inactive” and the cell number change was 5.86%.

With `c1ccc(CN2CCOCCOCCOCC2)cc1`, the Potency entry is “inactive” and the cell number change was found to be -1.02%.

For the molecule `O=C1NC(=O)N(Cc2ccccc2F)C1=O`, the Potency entry is “inactive” and the cell number change is 21.6%.

On to `CC(C)(C)c1ccc(C(=O)OCC(=O)NC2CC2)cc1`, for which the Potency result is “inactive”.

As for `COC(=O)CN(n1cnnc1)S(=O)(=O)c1ccccc1Cl`, the Potency result was “inactive” and the cell number change was -1.98%.

As for `COc1ccccc1CCC(=O)OCC(=O)Nc1cc(C)nn1-c1ccccc1`, the Potency result was “inactive” and the cell number change turned out to be 9.67%.

In the case of `CC1(C)N=C(/C=N/O)C=[N+]1[O-]`, the Potency is 6.51 µM (active) and the cell number change is -9.07%.

For `CCn1c(CSc2nc3ccccc3s2)nnc1SCC(=O)c1ccc(O)cc1O`, the Potency result is “inactive” and the cell number change is -7.44%.

The values above are taken from PubChem BioAssay AID2685 (National Center for Advancing Translational Sciences (NCATS), 2010).
